# Screens (PubChem)
# This is a sample that favours compounds with a hit; in the whole collection about 1.4% have one here.
# ugtP null kill: compounds lethal to S. aureus RN4220 ugtP deletion mutant; OD600 growth, 16 h; 330,000 tested, 0.54% active; growth inhibition, % (concentration not given with the values); in the data active means growth inhibition above about 68%;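 further: plate controls were untreated wells for no effect and antibiotic for full effect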
# RN4220 kill: kills Staphylococcus aureus RN4220. inhibition, % (test concentration not listed). 330,000 tested, 0.33% active. S. aureus RN4220 growth, OD600, 16 h; in the data active means inhibition above about 85%;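 further: plate controls were untreated cells for no effect and reference antibiotic for full effect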
# BJeLR viability: BJeLR cell viability loss; inhibition, % (concentration not given with the values); 300,000 tested, 0.17% active; BJeLR (HRASV12) viability, CellTiter-Glo ATP luminescence, 48 h; in the data active means inhibition above about 50%; inconclusive means no clear call, values can overlap the other calls
# Yp Topo-I inh: blocks Yersinia pestis topoisomerase I activity. Y. pestis Topo-I cleavage product accumulation, plate reader. activity, % at 10 µM. 360,000 tested, 0.064% active. AID 504884; in the data active means activity above about 50%, passing the limit was not always enough; inconclusive means no clear call, values can overlap the other calls
# PfHsp40 yeast: restores yeast growth despite PfHsp40 toxicity. AID 504582. growth rescue, % at 12.5 µM. 340,000 tested, 0.68% active. S. cerevisiae expressing PfHsp40, growth rescue, ATP luminescence; in the data active means growth rescue above about 28%, passing the limit was not always enough; inconclusive means no clear call, values can overlap the other calls;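 further: yeast W303a lacking pdr1 and pdr3 grown in galactose medium; growth measured after three days at 30 °C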
# PrP 5UTR inh: inhibition of PrP 5' UTR reporter expression; inhibition, % (concentration not given with the values); cell-based PrP 5' UTR mRNA reporter, plate reader; AID 488862; 340,000 tested, 0.35% active; in the data active means inhibition above about 52%; further: 0 = median of the neutral control wells
# PrP 5UTR single: prion 5' UTR mRNA inhibition, cherry-pick retest; shares compounds with PrP 5UTR inh; cell-based prion protein 5' UTR reporter, plate reader; inhibition, % at 2.5 µM; 1,100 tested, 48% active; AID 504592; in the data active means inhibition above about 54%; inconclusive means no clear call, values can overlap the other calls
# An asterisk follows results filed as active; ? = inconclusive; . = no result shown.
SMILES,ugtP null kill,RN4220 kill,BJeLR viability,Yp Topo-I inh,PfHsp40 yeast,PrP 5UTR inh,PrP 5UTR single
CC(=O)CC1c2ccccc2S(=O)(=O)N1C1CCCC1 (stereo not drawn),1,6,.,.,.,.,.
OCC1(CO)COC(c2ccccc2)=N1,1,2,5,0,0,-23,.
CCOC(=O)C1(CC2CCCCO2)CCN(Cc2ccc(OC)cc2F)CC1 (stereo not drawn),3,1,8,10,1,80*,-15
O=C(NNC(=O)c1cccs1)c1ccco1,-11,-2,11,-3,3,64*,88*
O=[N+]([O-])c1ccc(/C=C/c2ccc3ccccc3n2)cc1,-4,13,15,0,0,15,.
CCC(C)C1NC(=O)C(NC(=O)C(CC(C)C)N(C)C(=O)C2CCCN2C(=O)C(C)O)C(C)OC(=O)C(Cc2ccc(OC)cc2)N(C)C(=O)C2CCCN2C(=O)C(CC(C)C)NC(=O)[C@H](C)C(=O)[C@H](C(C)C)OC(=O)CC1O (stereo partly drawn),.,.,.,13,-1,94*,96*
CCN(CC)c1ccc(/C=C(/C#N)C(=O)NC(C)C)o1,5,2,6,0,0,82*,-24
CC(=O)Nc1cccc(C(=O)O)n1,2,0,-5,6,0,88*,-11
Cc1nnc(SCc2ccccc2CSc2nnc(C)s2)s1,6,2,-3,15,-1,60*,14
Cc1c(C(=O)OCCOC(C)C)[nH]c2c1C(=O)CC(c1ccco1)C2 (stereo not drawn),8,-1,36,-5,3,66*,90*
Cc1ccc(C(=O)Nc2cc3ccccc3oc2=O)cc1,-2,-4,35,-11,-2,86*,86*
c1ccc(NC(c2ccccc2)c2ccncc2)cc1 (stereo not drawn),-2,-6,4,-5,-1,4,.
CCOC(=O)C1(Cc2ccccc2)CCCN(Cc2ccc(OCC)c(CO)c2)C1 (stereo not drawn),7,6,7,10,0,52*,5
CCOC1OC(C(=O)N2CCN(Cc3ccccc3)CC2)=CC(c2ccccc2)C1CCCO (stereo not drawn),2,4,.,.,.,.,.
CN(C)c1ccc(/C=C/c2ccc3ccccc3n2)cc1,-4,-4,71*,8,-2,84*,?
COc1ccccc1CN1C(CC(C)=O)c2cc(C(F)(F)F)ccc2S1(=O)=O (stereo not drawn),1,11,.,.,.,.,.
Clc1ccccc1/C=C/c1nc(-c2ccccn2)no1,.,.,20,-4,-1,55*,61*
O=C(c1cc([N+](=O)[O-])ccc1N1CCOCC1)N1CCN(c2ccccc2)CC1,.,.,56*,-2,1,81*,92*
COC(=O)C12OCC34C(CC5C(C)=C(O)C(=O)CC5(C)C3C(O)C1O)OC(=O)C(OC(=O)C=C(C)C)C24 (stereo not drawn),.,.,.,-1,1,83*,86*
COc1ccc(S(=O)(=O)Cc2ccc(C(=O)N3CCOCC3)o2)cc1,15,4,-2,-6,-1,71*,-1
Cc1ccc(S(=O)(=O)N2[C@@H](c3ccccc3)C(C(=O)O)=CC[C@H]2c2ccc(Cl)c(Cl)c2)cc1,.,.,.,-2,15,-14,.
O=C1NC(Cc2ccccc2)C(=O)N2C1CC1c3ccccc3N(OOSc3ccccc3)C12 (stereo not drawn),-19,7,.,.,.,.,.
N#C/C(=N\Nc1ccc(Cl)cc1)C(=O)c1ccccc1,.,.,24,-9,2,-21,.
O=C(CN1C(=O)c2ccccc2S1(=O)=O)c1ccc(Cl)cc1Cl,.,.,-8,-5,0,79*,82*
CCOC(=O)C1=C(c2ccccc2)NC(=O)NC1c1cc(Cl)c(O)c(OC)c1 (stereo not drawn),-1,7,-1,-9,-1,-6,.
SMILES,ugtP null kill,RN4220 kill,BJeLR viability,Yp Topo-I inh,PfHsp40 yeast,PrP 5UTR inh,PrP 5UTR single
C/C=C/c1ccc(OCC(=O)O)c(OC)c1,3,6,9,2,-1,-8,.
O=C(O)C=CC(=O)NCc1cn(-c2ccccc2)nc1-c1cccc(Br)c1,-3,13,.,.,.,.,.
O=C1CCCCC1Sc1nnc(-c2ccc3c(c2)OCO3)o1 (stereo not drawn),-4,8,6,9,0,55*,?
COc1cc(/C=C/CN2CCN(Cc3ccc(C)o3)C(CCO)C2)ccc1O (stereo not drawn),14,5,12,5,-1,55*,?
Nc1cc(=O)[nH]c(SCCSc2cc(Cl)ccc2Cl)n1,2,3,-13,11,0,58*,39
CCCNC(=O)N1C2CCC1C(C(=O)OC)=C(c1ccc(F)cc1OCc1ccccc1)C2 (stereo not drawn),6,3,.,.,.,.,.
CCOC(=O)C1C2COc3ccc(C)cc3C2N2C(=O)c3cc(OC)c(OC)cc3NC(=O)[C@@]12C (stereo partly drawn),1,4,.,.,.,.,.
O=C(Nc1cccc(O)c1)c1cc(-c2ccc3c(c2)OCO3)on1,.,.,22,18,-2,58*,?
CN(C)CCN1C(=O)c2cccc3cc([N+](=O)[O-])cc(c23)C1=O,.,.,.,-26,-1,66*,84*
O=C(O)c1ccc(N/N=C/c2ccc3nccnc3c2)cc1,.,.,24,7,-2,84*,85*
Cc1ccc(C(=O)N/N=C/c2ccc([N+](=O)[O-])s2)cc1,.,.,2,-6,0,75*,77*
c1ccc(-c2noc(-c3ccc4ccccc4c3)n2)nc1,4,7,19,1,-1,89*,87*
CC1(C(=O)O)CCCN(C(=O)c2ccc3c(c2)C(C)(C)CCC3(C)C)C1 (stereo not drawn),.,.,.,-7,.,.,.
COCC=CC1=CC2=CC(=O)C(C)(OC(=O)c3cnc4ccccc4n3)C(=O)C2=CN1c1ccc(OC)cc1 (stereo not drawn),-7,10,.,.,.,.,.
O=C(c1ccccc1)c1coc2ccc(O)c(Cl)c12,2,8,-1,0,0,-30,.
O=C(CCNC(=O)c1ccc(Cl)cc1)NCCC1=CCCCC1,10,3,7,12,0,-40,.
